According to PubChem BioAssay (NCATS):
Several values for one entry are separate records, joined by “and”; a condition that tells them apart may be missing. Identical values can stand only once. Results filed as inconclusive are left out. Where a call stands in place of a potency, no number is given. Values without a mark were called inactive. Activity calls are given as the source filed them. The call rests on the fitted dose curve; in most records, active means well fitted inhibition curve with a large enough effect; inconclusive means small, poorly fitted or top-dose-only effect; inactive means flat fitted curve, though single readings scatter.

How the values were obtained:
P93_24 = test: qHTS profiling for inhibitors of Plasmodium falciparum proliferation (AID 504749); further: potency means the concentration at half of the fitted maximal effect; settings: P. falciparum in erythrocytes, SYBR Green DNA, 72 h; series mostly up to 28.7 µM
Procedure, shortened: (§1)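 P. falciparum-infected erythrocytes (0.3% parasitemia, 2.5% hematocrit) incubated with compound 72 h at 37 C, 5% CO2. Parasite DNA detected by SYBR Green after lysis, overnight at room temperature; normalised to 0.29 uM artemisinin and DMSO.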

P94_40 = test: as above; settings: P. falciparum in erythrocytes, SYBR Green DNA, 72 h; series mostly up to 28.7 µM
Procedure, shortened: as §1

PAD = test: as above; settings: P. falciparum in erythrocytes, SYBR Green DNA, 72 h; series mostly up to 28.7 µM
Procedure, shortened: as §1

PC15 = test: as above; settings: P. falciparum in erythrocytes, SYBR Green DNA, 72 h; series mostly up to 28.7 µM
Procedure, shortened: as §1

PC26 = test: as above; settings: P. falciparum in erythrocytes, SYBR Green DNA, 72 h; series mostly up to 28.7 µM
Procedure, shortened: as §1

PC49 = test: as above; settings: P. falciparum in erythrocytes, SYBR Green DNA, 72 h; series mostly up to 28.7 µM
Procedure, shortened: as §1

SC27B = test: as above; settings: P. falciparum in erythrocytes, SYBR Green DNA, 72 h; series mostly up to 28.7 µM
Procedure, shortened: as §1

TAB109 = test: as above; settings: P. falciparum in erythrocytes, SYBR Green DNA, 72 h; series mostly up to 28.7 µM
Procedure, shortened: as §1

TAB113 = test: as above; settings: P. falciparum in erythrocytes, SYBR Green DNA, 72 h; series mostly up to 28.7 µM
Procedure, shortened: as §1

TAB165 = test: as above; settings: P. falciparum in erythrocytes, SYBR Green DNA, 72 h; series mostly up to 28.7 µM
Procedure, shortened: as §1

W2 = test: as above; settings: P. falciparum in erythrocytes, SYBR Green DNA, 72 h; series mostly up to 28.7 µM
Procedure, shortened: as §1

CRL-7250 = normal cell line; test: Cytotoxic Profiling of Annotated Libraries Using Quantitative High-Throughput Screening (AID 1296008); settings: Five cell lines viability, CellTiter-Glo ATP luminescence, 48-72 h; max response: stronger effect = lower value; further: potency means the concentration at half of the fitted maximal effect
Procedure, shortened: (§2)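 Cells exposed to compounds for 48 or 72 hr at 37 degrees Celsius. Viability read as ATP-coupled luminescence with CellTiter-Glo after 10 min at room temperature.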

HEK293 = test: as above; settings: Five cell lines viability, CellTiter-Glo ATP luminescence, 48-72 h; max response: stronger effect = lower value
Procedure, shortened: as §2

HaCat [1] = test: as above; settings: Five cell lines viability, CellTiter-Glo ATP luminescence, 48-72 h; max response: stronger effect = lower value
Procedure, shortened: as §2

KB-3-1 = test: as above; settings: Five cell lines viability, CellTiter-Glo ATP luminescence, 48-72 h; max response: stronger effect = lower value
Procedure, shortened: as §2

NIH3T3 = test: as above; settings: Five cell lines viability, CellTiter-Glo ATP luminescence, 48-72 h; max response: stronger effect = lower value
Procedure, shortened: as §2

HACAT [2] = test: qHTS assay to identify novel small-molecules to repurpose for Merkel cell carcinoma treatment (AID 1296009); settings: MCC and control cell lines, CellTiter-Glo viability, 72 h; series mostly up to 44.8 µM
Procedure, shortened: (§3)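 Cells were treated for 72 hr at 37 degree celsius with compounds in 8- or 11-point dose response. Viability was read by CellTiter-Glo luminescence, normalized to no-cell (cytotoxicity) and DMSO controls.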

MCC-13 = test: as above; settings: MCC and control cell lines, CellTiter-Glo viability, 72 h; series mostly up to 46 µM
Procedure, shortened: as §3

HEK293T = test: as above; settings: MCC and control cell lines, CellTiter-Glo viability, 72 h; at 44.8 µM (top of the series) unless noted
Procedure, shortened: as §3

MCC-26 = test: as above; settings: MCC and control cell lines, CellTiter-Glo viability, 72 h; series mostly up to 46 µM
Procedure, shortened: as §3
Further: nearly all actives have a fitted effect of over 60% in size.

In the case of `CCCNCC(O)COc1ccccc1C(=O)CCc1ccccc1` (centres undefined), the Potency (P93_24) is reported as 501 nM (active), the Potency (P94_40) is reported as 316 nM (active) and the Potency (PAD) is reported as 398 nM (active). For the same compound, the Potency (PC15) was 708 nM (active), the Potency (PC26) was 1690 nM (active) and the Potency (PC49) was 316 nM (active). For the same compound, the Potency (SC27B) was 891 nM (active), the Potency (TAB109) was 794 nM (active) and the Potency (TAB113) was 794 nM (active). For the same compound, the Potency (TAB165) was 447 nM (active), the Potency (W2) was 379 nM (active) and the max response (CRL-7250) was -5.96%. For the same compound, the outcome (CRL-7250) was “inactive”, the Potency (HEK293) was 21100 nM (active) and the max response (HaCat [1]) was -2.94%. For the same compound, the outcome (HaCat [1]) was “inactive”, the max response (KB-3-1) was -15.9% and 1.74% and the max response (NIH3T3) was -20.3% and -9.95%. For the same compound, the outcome (HACAT [2]) was “inactive” and the Potency (MCC-13) was “inactive”.
With `NC(=O)OCC(COC(N)=O)c1ccccc1` the Potency (P93_24) was “inactive”, the Potency (P94_40) was “inactive” and the Potency (PAD) was “inactive”. The Potency (PC15) was “inactive”, the Potency (PC26) was “inactive” and the Potency (PC49) was “inactive”. The Potency (SC27B) was “inactive”, the Potency (TAB109) was “inactive” and the Potency (TAB113) was “inactive”. For the same compound, the Potency (TAB165) was “inactive”, the max response (CRL-7250) was 2.98% and -7.95% and the max response (HEK293) was -9.25%. For the same compound, the outcome (HEK293) was “inactive”, the outcome (HaCat [1]) was “inactive” and the max response (KB-3-1) was -1.19%. The max response (NIH3T3) was -0.687%, the outcome (NIH3T3) was “inactive” and the outcome (HACAT [2]) was “inactive”. The outcome (HEK293T) was “inactive” and the Potency (MCC-13) was “inactive”.
In the case of `CC(=O)OCC(CCn1cnc2cnc(N)nc21)COC(C)=O`, the Potency (P93_24) is reported as “inactive”, the Potency (P94_40) is reported as “inactive” and the Potency (PAD) is reported as “inactive”. The Potency (PC15) was “inactive”, the Potency (PC26) was “inactive” and the Potency (PC49) was “inactive”. For the same compound, the Potency (SC27B) was “inactive”, the Potency (TAB109) was “inactive” and the Potency (TAB113) was “inactive”. For the same compound, the Potency (TAB165) was “inactive”, the Potency (W2) was “inactive” and the max response (CRL-7250) was 3.84%. For the same compound, the outcome (CRL-7250) was “inactive”, the outcome (HEK293) was “inactive” and the max response (HaCat [1]) was 1.33% and 3.92%. For the same compound, the max response (KB-3-1) was 12.3% and 3.49%, the max response (NIH3T3) was 3.32% and the outcome (NIH3T3) was “inactive”. The outcome (HEK293T) was “inactive”, the Potency (MCC-13) was “inactive” and the Potency (MCC-26) was “inactive”.
For `Clc1ccc2nsnc2c1NC1=NCCN1`, the Potency (P93_24) was “inactive”, the Potency (P94_40) was “inactive” and the Potency (PAD) was “inactive”. For the same compound, the Potency (PC15) was “inactive”, the Potency (PC26) was “inactive” and the Potency (PC49) was “inactive”. For the same compound, the Potency (SC27B) was “inactive”, the Potency (TAB109) was “inactive” and the Potency (TAB113) was “inactive”. For the same compound, the Potency (TAB165) was “inactive”, the Potency (W2) was “inactive” and the max response (CRL-7250) was 0.544% and 2.61%. For the same compound, the max response (HEK293) was -8.03%, the outcome (HEK293) was “inactive” and the max response (HaCat [1]) was 2.64%. The outcome (HaCat [1]) was “inactive”, the max response (NIH3T3) was 1.46% and the outcome (NIH3T3) was “inactive”. For the same compound, the outcome (HACAT [2]) was “inactive”, the outcome (HEK293T) was “inactive” and the Potency (MCC-13) was “inactive”. For the same compound, the Potency (MCC-26) was “inactive”.
`C[C@H]1c2cccc(O)c2C(O)=C2C(=O)[C@]3(O)C(O)=C(C(N)=O)C(=O)[C@@H](N(C)C)[C@@H]3[C@@H](O)[C@@H]21` was tested, and the max response (CRL-7250) was -2.19%, the outcome (CRL-7250) was “inactive” and the max response (HEK293) was -8.48%. For the same compound, the outcome (HaCat [1]) was “inactive”, the max response (NIH3T3) was 1.59% and the outcome (NIH3T3) was “inactive”. For the same compound, the outcome (HACAT [2]) was “inactive”, the Potency (MCC-13) was “inactive” and the Potency (MCC-26) was “inactive”.
With `CC(C)(C)C(=O)Oc1ccc(S(=O)(=O)Nc2ccccc2C(=O)NCC(=O)O)cc1` the Potency (P93_24) was “inactive”, the Potency (P94_40) was “inactive” and the Potency (PAD) was “inactive”. For the same compound, the Potency (PC15) was “inactive”, the Potency (PC26) was “inactive” and the Potency (PC49) was “inactive”. The Potency (SC27B) was “inactive”, the Potency (TAB109) was “inactive” and the Potency (TAB113) was “inactive”. The Potency (TAB165) was “inactive”, the Potency (W2) was “inactive” and the max response (CRL-7250) was 4.89%. For the same compound, the outcome (CRL-7250) was “inactive”, the max response (HEK293) was -6.47% and the outcome (HEK293) was “inactive”. The max response (HaCat [1]) was -9.37%, the outcome (HaCat [1]) was “inactive” and the max response (KB-3-1) was -8.85%. For the same compound, the outcome (KB-3-1) was “inactive”, the max response (NIH3T3) was -7.41% and -3.91% and the outcome (HACAT [2]) was “inactive”. For the same compound, the outcome (HEK293T) was “inactive”, the Potency (MCC-13) was “inactive” and the Potency (MCC-26) was “inactive”.
With `CCc1cccc2c3c([nH]c12)C(CC)(CC(=O)O)OCC3` (centres undefined) the max response (CRL-7250) was -0.931%, the max response (HEK293) was 1.01% and the outcome (HEK293) was “inactive”. For the same compound, the max response (HaCat [1]) was 2.9%, the outcome (HaCat [1]) was “inactive” and the max response (NIH3T3) was 3.41% and -0.401%. For the same compound, the outcome (HACAT [2]) was “inactive”, the outcome (HEK293T) was “inactive” and the Potency (MCC-13) was “inactive”. For the same compound, the Potency (MCC-26) was “inactive”.
`NC12CC3CC(CC(C3)C1)C2` was tested, and the Potency (P93_24) was “inactive”, the Potency (P94_40) was “inactive” and the Potency (PAD) was “inactive”. The Potency (PC26) was “inactive”, the Potency (PC49) was “inactive” and the Potency (SC27B) was “inactive”. The Potency (TAB109) was “inactive”, the Potency (TAB113) was “inactive” and the Potency (TAB165) was “inactive”. The Potency (W2) was “inactive”, the outcome (CRL-7250) was “inactive” and the max response (HEK293) was 1.92%. For the same compound, the outcome (HEK293) was “inactive”, the max response (HaCat [1]) was 3.56% and the outcome (HaCat [1]) was “inactive”. For the same compound, the max response (KB-3-1) was 5.54% and 19.1%, the max response (NIH3T3) was 1.39% and the outcome (NIH3T3) was “inactive”. The outcome (HACAT [2]) was “inactive”, the outcome (HEK293T) was “inactive” and the Potency (MCC-13) was “inactive”. The Potency (MCC-26) was “inactive”.
In the case of `O=C(c1ccc(F)cc1)C1CCN(CCn2c(=O)[nH]c3ccccc3c2=O)CC1`, the Potency (P93_24) is reported as “inactive”, the Potency (PAD) is reported as “inactive” and the Potency (PC15) is reported as “inactive”. The Potency (PC26) was “inactive”, the Potency (PC49) was “inactive” and the Potency (SC27B) was “inactive”. The Potency (TAB109) was “inactive”, the Potency (TAB113) was “inactive” and the Potency (TAB165) was “inactive”. The max response (CRL-7250) was -21.4% and 4.56%, the outcome (CRL-7250) was “inactive” and the max response (HEK293) was -0.877% and -3.18%. The max response (HaCat [1]) was -0.754% and -2.78% and -3.98%, the max response (KB-3-1) was -2.16% and 6.29% and the outcome (NIH3T3) was “inactive”. For the same compound, the Potency (MCC-13) was “inactive” and the Potency (MCC-26) was “inactive”.
In the case of `CN1CCN(CCCN2c3ccccc3Sc3ccc(Cl)cc32)CC1`, the max response (CRL-7250) is reported as -6.94%, the outcome (CRL-7250) is reported as “inactive” and the Potency (HEK293) is reported as 14800 nM (active). The max response (HaCat [1]) was 0.937%, the outcome (HaCat [1]) was “inactive” and the max response (NIH3T3) was -25.1%. The outcome (HACAT [2]) was “inactive”, the Potency (MCC-13) was “inactive” and the Potency (MCC-26) was “inactive”.
